Nrf2 block = blocks Nrf2 signaling; 2.1% of 360,000 active; Potency, µM (titrated, usually from 46 µM), usual class: inhibitors; A549 ARE-Fluc reporter, luciferase luminescence, 18-24 h; also: nearly all actives have a fitted effect of over 60% in size
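Reporter: ARE-Fluc in A549. Exposure: 18-24 h, 37 °C, 5% CO2, 5% FBS OPTI-MEM. Readouts: fluorescent cytotoxicity (CellTiter-Fluor), then luminescent Nrf2 signal after BugLite.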
PINK1 expr mod = PINK1 expression modulation | PINK1 immunofluorescence, high-content cytometry, 24 h | 0.2% of 410,000 active | Potency, µM (top dose mostly 76.6 µM), most hits filed as activators; active = well fitted activation curve with a large enough effect; inconclusive = small, poorly fitted or top-dose-only effect; cell line not stated here; also: nearly all actives have a fitted effect of over 65% in size
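PINK1 protein, normally rapidly degraded, was detected by immunofluorescence after 24 hour compound treatment of a stable cell line. Titration data (5 concentrations) came from laser-scanning cytometry, with CCCP-treated wells as controls.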
A549 tox = counter-screen for Nrf2 inhibitors: cytotoxicity in A549 cells | AID 504648 | A549 ARE-Fluc cells, CellTiter-Fluor viability, 18-24 h | 0.16% of 390,000 active | Potency, µM (doses to about 46 µM), usual class: inhibitors
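Cytotoxicity counterscreen: CellTiter-Fluor fluorescence was measured in A549 ARE_Fluc cells after 18-24 h of compound exposure in a concentration series. The subsequent BugLite luminescent read reports ARE-luciferase activity.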
Nrf2 ARE act = activators of Nrf2 (ARE) signaling. 0.31% of 410,000 active. AID 624171. AREc32 ARE-luciferase reporter (MCF7-derived line), luminescence, 24 h. Potency, µM (series often up to 46.1 µM), usual class: activators; also: nearly all actives have a fitted effect of over 65% in size
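AREc32 cells carrying an ARE-driven firefly luciferase, 1000 cells/well in OPTI-MEM with 5% FBS, dosed after overnight attachment and incubated 24 hr at 37 deg C. Steady-Glo luminescence read after 30 min at RT.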
Epigenetic derep = epigenetic control regulation, reporter derepression | murine LDR cells, GFP reporter derepression, 30 h | 0.2% of 280,000 active | Potency, µM (highest dose often 53.9 µM), usual class: activators; also: nearly all actives have a fitted effect of over 60% in size
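Murine LDR cells bearing a silenced CMV-driven GFP reporter were exposed to compound for 30 h at 37 C. After PBS washes, GFP-positive cells (20-120 um objects) counted by laser-scanning microplate cytometry.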
Large screens that a line does not name were inactive. Sampled rows, rich in hits. Any-hit rate of the full collection: about 2.4%. Unless noted, calls follow the shape of the dose curve; as a rule, active = well fitted curve in the direction sought with a large enough effect; inconclusive = small, poorly fitted or top-dose-only effect, or another doubt; inactive = no such curve, though single readings can be large; an effect the other way counts as inactive or inconclusive.

O=C(Nc1cccc2ccccc12)/C(Cl)=C/c1ccccc1	Nrf2 ARE act 10µM (no result: Nrf2 block)
Cc1ccc(S(=O)(=O)Nc2cc3c(cc2NCc2ccccc2)n(C)c(=O)n3C)c(C)c1	Nrf2 ARE act inconclusive
O=S(=O)(c1cccc(Br)c1)N1CCN(c2ccnc3cc(Cl)ccc23)CC1	Nrf2 block inconclusive, A549 tox inconclusive (no result: Epigenetic derep)
CN(c1ccccc1)P(=O)(N(C)c1ccccc1)N(C)c1ccccc1	Nrf2 block 16µM, PINK1 expr mod 16µM, A549 tox inconclusive
O=C1c2ccccc2C(=O)N1c1cnc2ccccc2c1	none (no result: PINK1 expr mod, Nrf2 ARE act, Epigenetic derep)
Nc1ncnc2c1nc(Sc1ccc(Cl)cc1)n2[C@H]1O[C@@H]2COP(=O)(O)O[C@H]2[C@@H]1O	none (no result: Nrf2 block, PINK1 expr mod, A549 tox, Nrf2 ARE act)
CC(C)(C)C(=O)N1CCN(c2ccnc3cc(Cl)ccc23)CC1	Nrf2 block 8.2µM (no result: Epigenetic derep)
COc1ccccc1CN1CCOc2ccc(CN3CCC(Oc4cccnc4)CC3)cc2C1	none (no result: Nrf2 block, A549 tox, Nrf2 ARE act, Epigenetic derep)
CCOC(=O)c1cc(-c2cccs2)nc2c1c(C)nn2-c1ccccn1	Nrf2 block 23.1µM
O=C1/C(=C/c2cccnc2)SC(=S)N1Cc1ccco1	Nrf2 ARE act inconclusive (no result: Epigenetic derep)
COc1cccc(CNC(=O)c2cc3c(=O)n(Cc4cccnc4)ccc3nc2C)c1	Nrf2 block inconclusive
NC(=O)COC(=O)c1cc(-c2ccco2)nc2ccccc12	Nrf2 ARE act 3.55µM
O=[N+]([O-])c1ccc(N/N=C2\CC3CC=CC23)c([N+](=O)[O-])c1 (configuration not stated)	Nrf2 block 23µM, A549 tox inconclusive
O=C(Nc1ncnc2sc3c(c12)CCC3)c1ccco1	Nrf2 ARE act 0.794µM (no result: PINK1 expr mod)
C=Cc1ccc(Cn2c(C(=O)O)c(CNCc3ccccc3)c3ccc(C)cc32)cc1	Nrf2 block inconclusive, A549 tox 16µM
Clc1ccc(-c2cc(C3CCNCC3)[nH]n2)cc1	none
Cc1cccc(N2CCN(S(=O)(=O)c3ccc(-c4ccc(=O)[nH]n4)o3)CC2)c1C	Nrf2 block 13µM, A549 tox inconclusive (no result: Epigenetic derep)
COc1ccc(CCNC(=O)c2cc(Nc3cc(C)cc(C)c3)nc3ccccc23)cc1OC	Nrf2 block inconclusive
COc1ccc(N=c2cc(-c3ccc(OC)cc3)oc3ccccc23)cc1	Nrf2 block 16µM, A549 tox inconclusive
CCOc1ccccc1N1CCN(c2ncnc3scc(-c4ccc(OC)cc4)c23)CC1	Nrf2 block inconclusive (no result: Epigenetic derep)
Cc1nc2nc(C)c(NS(=O)(=O)c3ccc(F)cc3)c(=O)n2[nH]1	none
Cc1ccc(NC(=O)c2cc(=O)c3ccccc3o2)cc1S(=O)(=O)N1CCCCC1	Nrf2 block 16.4µM
CCc1ccc(OCC(=O)NNC(=S)NC(=O)C2CC2)c(Br)c1	Nrf2 block 6.51µM (no result: Epigenetic derep)
Cc1ccccc1S(=O)(=O)N1CCN(S(=O)(=O)c2ccc3c(c2)OCCO3)CC1	none (no result: PINK1 expr mod, Nrf2 ARE act, Epigenetic derep)
COc1ccccc1NS(=O)(=O)c1ccc2c(c1)NC(=O)C(C)S2 (configuration not stated)	none (no result: Epigenetic derep)
Cc1nc(NC(=O)CCl)sc1C(=O)N(C)C	Nrf2 ARE act 13µM
Cc1ccc(N2CCN(C(=O)c3cn(C)c4ccc(S(=O)(=O)N5CCCC5)cc4c3=O)CC2C)cc1 (configuration not stated)	none
COc1ccc(C[C@H](N)C(=O)N[C@H]2[C@@H](O)[C@H](n3cnc4c(N(C)C)ncnc43)O[C@@H]2CO)cc1	Nrf2 block 1.5µM, A549 tox 1.5µM (no result: Epigenetic derep)
Cc1ccc(NC(=O)c2cc(=O)c3ccccc3o2)cc1S(=O)(=O)N1CCOCC1	Nrf2 block inconclusive
COc1ccccc1C(=O)Nc1ccccn1	Nrf2 ARE act 11.2µM (no result: Nrf2 block)
CCOCCc1nn2c(=O)cc(COC(=O)C(CC)c3ccccc3)nc2s1 (configuration not stated)	none
O=C(NCc1ccc(F)cc1)c1ccc(S(=O)(=O)Nc2cccc(C(F)(F)F)c2)cc1	Nrf2 block 23µM
O=c1c(O)c(-c2ccc(O)c(O)c2)oc2cc(O)ccc12	Nrf2 block 12µM
COc1cc(/C=C2\CC/C(=C\c3cc(OC)c(OC)c(OC)c3)C2=O)cc(OC)c1OC	Epigenetic derep inconclusive
COc1ccc(-n2nnnc2SCC(=O)NC2CC2)cc1	none (no result: Epigenetic derep)
Cc1ccc(NS(=O)(=O)c2cc(NC(=O)c3ccc4c(c3)NC(=O)CS4)ccc2Cl)c(C)c1	Nrf2 block 7.3µM, A549 tox inconclusive
